Test results from PubChem BioAssay (EPA / NIEHS).
Records with an inconclusive call do not appear. Calls of active or inactive are those of the source. Rule for the calls, unless noted: active = hit-call score of the fitted dose curve at least 0.9, where 1 is the maximum; inconclusive = response in the unintended direction; inactive = score below 0.9.

Columns and labels:
[1] = ATG_TCF_b_cat_CIS: Attagene CIS-FACTORIAL HepG2 Assay for human T-Cell-Factor with beta-catenin (TCF/b-cat) (AID 2282965; active = hit-call score of the fitted dose curve at least 0.9, where 1 is the maximum; inactive = score below 0.9); conditions: HepG2 TCF/beta-catenin cis-reporter transcription, actives raise or lower the signal
In short: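 Endogenous transcription factor activity is captured through cis-promoter reporter constructs transiently introduced into human HepG2 liver cells. Induced reporter mRNA is measured after 24 h and fitted bidirectionally relative to DMSO.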

[2] = ATG_TAL_CIS: Attagene CIS-FACTORIAL HepG2 Assay for human TAL Basal Promoter (AID 2282966; active = hit-call score of the fitted dose curve at least 0.9, where 1 is the maximum; inactive = score below 0.9;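 note: background control endpoint measuring basal TAL promoter reporter mRNA not a specific factor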); conditions: HepG2 Attagene cis-factorial TAL promoter reporter; actives raise or lower the signal
In short: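 HepG2, transient MRTU transfection, 24 h compound exposure; RNA → oligo(dT) RT → PCR → 6-FAM primer extension → HpaI digest → CE fluorescence. Bidirectional curve fit vs DMSO. Background-control readout.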

[3] = ATG_TGFb_CIS: Attagene CIS-FACTORIAL HepG2 Assay for human Transforming Growth Factor (TGF) (AID 2282967; active = hit-call score of the fitted dose curve at least 0.9, where 1 is the maximum; inactive = score below 0.9); conditions: HepG2 Attagene CIS TGFb reporter, mRNA transcription; actives raise or lower the signal
In short: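 Transient MRTU transfection of HepG2 (FuGene 6). Dose 24 h. TriZol RNA, oligo(dT) RT, PCR, 6-FAM primer extension, HpaI cut, CE. Bidirectional fit, DMSO = baseline.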

[4] = ATG_VDRE_CIS: Attagene CIS-FACTORIAL HepG2 Assay for human Vitamin D Receptor Element (VDRE) (AID 2282968; active = hit-call score of the fitted dose curve at least 0.9, where 1 is the maximum; inactive = score below 0.9); conditions: HepG2 VDRE cis-reporter transcription, actives raise or lower the signal
In short: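 Readout is VDRE-driven reporter mRNA reflecting endogenous factor activity in human HepG2 cells, sampled 24 h post-dose. Quantification used labelled RT-PCR products separated by capillary electrophoresis; bidirectional analysis relative to DMSO.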

[5] = target: Estrogen receptor (Homo sapiens) (UniProt P03372); assay: ATG_ERa_TRANS: Attagene TRANS-FACTORIAL HepG2 Assay for human Estrogen Receptor alpha (ERa) (AID 2282970); conditions: HepG2 Attagene TRANS ERa GAL4 reporter, mRNA
In short: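 Reporter mRNA induction after 24 hours, detected by fluorescent RT-PCR and capillary electrophoresis, gives the read-out. Cells are HepG2 transiently transfected with GAL4-UAS reporter transcription units responding to chimeric NR-Gal4. Activity is taken as gain of signal over DMSO baseline.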

[6] = target: X-box-binding protein 1 (Homo sapiens) (UniProt P17861); assay: ATG_Xbp1_CIS: Attagene CIS-FACTORIAL HepG2 Assay for human X-box Binding Protein 1 (XBP1) (AID 2282972; active = hit-call score of the fitted dose curve at least 0.9, where 1 is the maximum; inactive = score below 0.9); conditions: HepG2 XBP1 cis-element reporter, Attagene multiplex; actives raise or lower the signal
In short: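 Human hepatoma HepG2, cis-element reporter system, 24 h treatment; mRNA quantified by RT-PCR/CE fluorescence; fit relative to DMSO.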

[7] = target: Oxysterols receptor LXR-alpha (Homo sapiens) (UniProt Q13133); assay: ATG_LXRa_TRANS: Attagene TRANS-FACTORIAL HepG2 Assay for human Liver X Receptor alpha (LXRa) (AID 2282980); conditions: HepG2 Attagene TRANS reporter, LXRa transactivation
In short: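 Read-out: reporter transcript levels by RT-PCR plus capillary electrophoresis, fluorescence intensity. Transiently transfected HepG2, exogenous NR-GAL4 chimera, GAL4-UAS reporters; 24 h compound exposure. Activity = increase over DMSO negative control.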

[8] = target: Hepatocyte nuclear factor 4-alpha (Homo sapiens) (UniProt P41235); assay: ATG_HNF4a_TRANS: Attagene TRANS-FACTORIAL HepG2 Assay for human Hepatocyte Nuclear Factor 4 alpha (HNF4a) (AID 2282982); conditions: HepG2 HNF4a transactivation reporter, mRNA readout
In short: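 Activity of an exogenous HNF4a–Gal4 fusion scored as induced GAL4-UAS reporter transcripts after 24 h chemical exposure of transfected human HepG2 cells. Read-out via RT-PCR with 6-FAM labelling and capillary electrophoresis; rise over DMSO baseline.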

[9] = ATG_M_06_TRANS: Attagene TRANS-FACTORIAL HepG2 Assay for M06 Transcription Factor (Internal Marker) (AID 2282983); conditions: HepG2 Attagene TRANS M06 internal marker reporter
In short: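 Read-out: fluorescent reporter cDNA fragments resolved by capillary electrophoresis after RT-PCR and HpaI cut. Source cells were HepG2 carrying transfected multi-reporter GAL4 constructs, dosed 24 h. Increase over DMSO control analysed.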

[10] = target: Nuclear receptor subfamily 4 group A member 2 (Homo sapiens) (UniProt P43354); assay: ATG_NURR1_TRANS: Attagene TRANS-FACTORIAL HepG2 Assay for human Nuclear Receptor Related Protein 1 (NURR1) (AID 2282985); conditions: HepG2 Attagene TRANS reporter, mRNA readout
In short: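 Reporter transcript induction, measured by RT-PCR with fluorescent labelling, HpaI digestion and capillary electrophoresis, after 24 hr dosing of human HepG2 cells transiently expressing an exogenous NR-Gal4 fusion with GAL4-UAS-driven reporters; DMSO as baseline.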

[11] = target: Transcriptional activator Myb (Homo sapiens) (UniProt P10242); assay: ATG_Myb_CIS: Attagene CIS-FACTORIAL HepG2 Assay for human Myeloblastosis (Myb) Proto-Oncogene Transcription Factor (AID 2282986; active = hit-call score of the fitted dose curve at least 0.9, where 1 is the maximum; inactive = score below 0.9); conditions: HepG2 Attagene CIS-FACTORIAL Myb reporter transcription; actives raise or lower the signal
In short: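 Using HepG2 liver cells bearing transiently transfected cis-promoter reporter constructs, the assay measures induction or loss of reporter mRNA after 24 hours of dosing. Detection used fluorescently labeled RT-PCR products separated by capillary electrophoresis.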

[12] = ATG_M_19_TRANS: Attagene TRANS-FACTORIAL HepG2 Assay for M19 Transcription Factor (Internal Marker) (AID 2282974); conditions: HepG2 Attagene TRANS-FACTORIAL M19 internal marker reporter
In short: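 Multiplexed TRANS format: HepG2 liver cells bearing transient GAL4-UAS reporter units, chemical treatment 24 h, reporter transcripts quantified by RT-PCR plus capillary electrophoresis. DMSO defines baseline.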

[13] = ATG_GAL4_TRANS: Attagene TRANS-FACTORIAL HepG2 Assay for GAL4 (Internal Marker) (AID 2282976); conditions: HepG2 Attagene TRANS GAL4 internal marker reporter
In short: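 RT-PCR/capillary electrophoresis readout of reporter mRNA. HepG2, transient MRTU transfection (GAL4-UAS reporters), 24 h compound exposure. Background-control endpoint, positive direction vs DMSO baseline.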

[14] = target: Estrogen-related receptor gamma (Homo sapiens) (UniProt P62508); assay: ATG_ERRg_TRANS: Attagene TRANS-FACTORIAL HepG2 Assay for human Estrogen-Related Receptor gamma (ERRg) (AID 2282977); conditions: HepG2 Attagene TRANS reporter, ERRg transactivation;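 note: hits increase reporter signal over DMSO so potencies reflect activators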
In short: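 Induction of reporter transcripts through a chimeric NR-Gal4 protein is quantified in transfected human HepG2 liver cells after 24 h chemical exposure, using RT-PCR with capillary electrophoresis detection and DMSO as baseline.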

[15] = ATG_M_32_TRANS: Attagene TRANS-FACTORIAL HepG2 Assay for M32 Transcription Factor (Internal Marker) (AID 2282984); conditions: HepG2 Attagene TRANS M32 internal marker reporter;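 note: transcript level of a background control reporter unit measured by RT-PCR and capillary electrophoresis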
In short: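 Internal background reporter in transfected HepG2: after 24 h chemical exposure, RNA reverse-transcribed, reporter cDNA amplified, fluorescently labelled and HpaI-cut, then sized by capillary electrophoresis. Gain of signal fitted against DMSO control.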

[16] = target: Bile acid receptor (Homo sapiens) (UniProt Q96RI1); assay: ATG_FXR_TRANS: Attagene TRANS-FACTORIAL HepG2 Assay for Farnesoid X Receptor (FXR) (AID 2282979); conditions: HepG2 Attagene TRANS FXR-GAL4 reporter transcription;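 note: hits raise reporter mRNA above DMSO so AC50 marks FXR activation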
In short: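 Read-out: fluorescent reporter transcripts quantified by capillary electrophoresis after RT-PCR of total RNA. Source cells were HepG2 transiently carrying chimeric NR-GAL4 plus GAL4-UAS reporter units, dosed 24 h. Activity fitted upward relative to DMSO baseline.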

[17] = target: Oxysterols receptor LXR-beta (Homo sapiens) (UniProt P55055); assay: ATG_LXRb_TRANS: Attagene TRANS-FACTORIAL HepG2 Assay for human Liver X Receptor beta (LXRb) (AID 2282981); conditions: HepG2 Attagene TRANS GAL4-LXRb reporter, mRNA
In short: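 After 24 h chemical treatment of transfected HepG2 cells carrying exogenous NR-Gal4 chimeras, reporter mRNA was quantified by fluorescent RT-PCR and capillary electrophoresis; activity taken as increase over DMSO controls.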

[18] = target: Glucocorticoid receptor (Homo sapiens) (UniProt P04150); assay: ATG_GR_TRANS: Attagene TRANS-FACTORIAL HepG2 Assay for human Glucocorticoid Receptor (GR) (AID 2282978); conditions: HepG2 Attagene TRANS GR reporter, mRNA transcription;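 note: activators score as hits since higher reporter transcript over DMSO is fitted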
In short: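 Transiently transfected HepG2 cells express chimeric NR-GAL4 proteins acting on GAL4-UAS reporter units. Compounds are applied for 24 h. mRNA induction over DMSO is measured by capillary electrophoresis.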

[19] = target: Nuclear receptor subfamily 1 group I member 3 (Homo sapiens) (UniProt Q14994); assay: ATG_CAR_TRANS: Attagene TRANS-FACTORIAL HepG2 Assay for human Constitutive Androstane Receptor (CAR) (AID 2282969); conditions: HepG2 Attagene TRANS-FACTORIAL CAR reporter;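 note: activators raise reporter mRNA above DMSO so AC50 marks induction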
In short: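 Signal is reporter mRNA induction relative to DMSO, measured 24 h after dosing by RT-PCR with fluorescent primer extension and capillary electrophoresis. Human HepG2 liver cells carried transiently transfected chimeric NR-Gal4/GAL4-UAS reporter constructs.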

[20] = target: Steroid hormone receptor ERR1 (Homo sapiens) (UniProt P11474); assay: ATG_ERRa_TRANS: Attagene TRANS-FACTORIAL HepG2 Assay for human Estrogen-Related Receptor alpha (ERRa) (AID 2282971); conditions: HepG2 Attagene TRANS reporter, ERRa transactivation
In short: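 Transfected HepG2, 24 h dosing, ERRa-Gal4 chimera driving GAL4-UAS reporter. Readout: reporter mRNA via RT-PCR plus capillary electrophoresis (fluorescence). Positive direction vs DMSO control.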

Measured: AC50

Chain of Transcriptional activator Myb (Homo sapiens) (P10242 whole entry, looked up): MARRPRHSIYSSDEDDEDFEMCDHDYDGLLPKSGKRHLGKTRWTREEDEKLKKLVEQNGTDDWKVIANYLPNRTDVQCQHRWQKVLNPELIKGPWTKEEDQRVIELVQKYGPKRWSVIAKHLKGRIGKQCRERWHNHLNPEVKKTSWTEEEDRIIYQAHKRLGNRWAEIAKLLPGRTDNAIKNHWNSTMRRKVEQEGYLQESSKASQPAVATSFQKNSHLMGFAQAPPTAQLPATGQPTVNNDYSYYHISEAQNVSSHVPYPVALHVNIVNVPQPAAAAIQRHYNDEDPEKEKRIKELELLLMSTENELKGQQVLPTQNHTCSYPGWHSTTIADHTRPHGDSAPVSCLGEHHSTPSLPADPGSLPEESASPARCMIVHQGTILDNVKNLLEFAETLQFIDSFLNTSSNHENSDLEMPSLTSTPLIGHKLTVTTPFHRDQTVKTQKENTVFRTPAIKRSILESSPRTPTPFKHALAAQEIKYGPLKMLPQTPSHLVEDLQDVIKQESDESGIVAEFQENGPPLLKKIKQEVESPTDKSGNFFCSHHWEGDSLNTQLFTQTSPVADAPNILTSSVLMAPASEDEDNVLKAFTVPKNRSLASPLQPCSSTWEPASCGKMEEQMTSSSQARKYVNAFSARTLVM
Chain of Oxysterols receptor LXR-beta (Homo sapiens) (P55055 whole entry, looked up, the tested form may be a part): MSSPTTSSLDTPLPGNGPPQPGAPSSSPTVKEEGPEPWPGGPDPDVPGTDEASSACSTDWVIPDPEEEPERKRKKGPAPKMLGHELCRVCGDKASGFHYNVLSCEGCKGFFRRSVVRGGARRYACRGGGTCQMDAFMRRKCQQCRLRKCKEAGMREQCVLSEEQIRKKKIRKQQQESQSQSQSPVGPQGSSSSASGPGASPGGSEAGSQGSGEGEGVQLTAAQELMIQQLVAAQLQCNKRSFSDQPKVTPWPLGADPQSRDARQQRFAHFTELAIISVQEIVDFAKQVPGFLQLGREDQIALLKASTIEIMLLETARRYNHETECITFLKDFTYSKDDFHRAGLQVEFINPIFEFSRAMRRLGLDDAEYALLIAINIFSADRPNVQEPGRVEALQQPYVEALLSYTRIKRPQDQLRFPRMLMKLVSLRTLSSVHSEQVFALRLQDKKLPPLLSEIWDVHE
Chain of Hepatocyte nuclear factor 4-alpha (Homo sapiens) (P41235 whole entry, looked up, the tested form may be a part): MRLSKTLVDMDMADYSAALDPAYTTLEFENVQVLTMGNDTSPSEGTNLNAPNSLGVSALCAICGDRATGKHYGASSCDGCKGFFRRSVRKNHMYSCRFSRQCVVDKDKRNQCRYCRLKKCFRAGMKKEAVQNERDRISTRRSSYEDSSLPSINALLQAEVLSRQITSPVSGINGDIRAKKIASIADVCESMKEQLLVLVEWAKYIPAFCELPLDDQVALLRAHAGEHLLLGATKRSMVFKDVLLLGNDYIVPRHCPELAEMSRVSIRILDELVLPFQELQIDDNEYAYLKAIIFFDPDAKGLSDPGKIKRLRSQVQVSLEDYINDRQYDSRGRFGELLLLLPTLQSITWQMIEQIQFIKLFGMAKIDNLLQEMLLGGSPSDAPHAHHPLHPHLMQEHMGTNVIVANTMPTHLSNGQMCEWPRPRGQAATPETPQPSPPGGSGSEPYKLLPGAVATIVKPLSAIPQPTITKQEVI
Chain of Estrogen receptor (Homo sapiens) (P03372 whole entry, looked up, the tested form may be a part): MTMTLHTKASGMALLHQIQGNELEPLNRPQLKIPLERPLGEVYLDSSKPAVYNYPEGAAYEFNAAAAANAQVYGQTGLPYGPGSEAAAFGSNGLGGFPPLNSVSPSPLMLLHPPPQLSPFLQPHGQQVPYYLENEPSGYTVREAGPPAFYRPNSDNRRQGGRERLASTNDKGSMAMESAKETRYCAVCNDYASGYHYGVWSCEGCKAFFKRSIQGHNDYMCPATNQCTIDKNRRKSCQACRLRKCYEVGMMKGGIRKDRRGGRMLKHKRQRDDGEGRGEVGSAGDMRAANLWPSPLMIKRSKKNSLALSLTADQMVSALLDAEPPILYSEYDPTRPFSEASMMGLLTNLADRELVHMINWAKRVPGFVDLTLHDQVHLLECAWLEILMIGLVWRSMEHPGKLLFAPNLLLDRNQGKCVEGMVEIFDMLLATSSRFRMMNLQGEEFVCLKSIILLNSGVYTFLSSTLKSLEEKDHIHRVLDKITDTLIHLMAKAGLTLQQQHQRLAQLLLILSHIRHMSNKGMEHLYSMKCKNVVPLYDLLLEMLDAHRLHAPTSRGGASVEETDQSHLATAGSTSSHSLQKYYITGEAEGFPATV
Chain of X-box-binding protein 1 (Homo sapiens) (P17861 whole entry, looked up): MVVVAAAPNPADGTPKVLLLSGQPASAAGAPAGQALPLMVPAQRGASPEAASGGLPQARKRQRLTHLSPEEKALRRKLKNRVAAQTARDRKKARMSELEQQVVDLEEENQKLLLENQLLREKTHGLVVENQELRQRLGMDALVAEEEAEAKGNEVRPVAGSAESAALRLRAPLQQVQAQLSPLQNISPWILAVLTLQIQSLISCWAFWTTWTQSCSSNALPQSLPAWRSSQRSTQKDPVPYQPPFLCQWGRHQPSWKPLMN
Chain of Glucocorticoid receptor (Homo sapiens) (P04150 whole entry, looked up, the tested form may be a part): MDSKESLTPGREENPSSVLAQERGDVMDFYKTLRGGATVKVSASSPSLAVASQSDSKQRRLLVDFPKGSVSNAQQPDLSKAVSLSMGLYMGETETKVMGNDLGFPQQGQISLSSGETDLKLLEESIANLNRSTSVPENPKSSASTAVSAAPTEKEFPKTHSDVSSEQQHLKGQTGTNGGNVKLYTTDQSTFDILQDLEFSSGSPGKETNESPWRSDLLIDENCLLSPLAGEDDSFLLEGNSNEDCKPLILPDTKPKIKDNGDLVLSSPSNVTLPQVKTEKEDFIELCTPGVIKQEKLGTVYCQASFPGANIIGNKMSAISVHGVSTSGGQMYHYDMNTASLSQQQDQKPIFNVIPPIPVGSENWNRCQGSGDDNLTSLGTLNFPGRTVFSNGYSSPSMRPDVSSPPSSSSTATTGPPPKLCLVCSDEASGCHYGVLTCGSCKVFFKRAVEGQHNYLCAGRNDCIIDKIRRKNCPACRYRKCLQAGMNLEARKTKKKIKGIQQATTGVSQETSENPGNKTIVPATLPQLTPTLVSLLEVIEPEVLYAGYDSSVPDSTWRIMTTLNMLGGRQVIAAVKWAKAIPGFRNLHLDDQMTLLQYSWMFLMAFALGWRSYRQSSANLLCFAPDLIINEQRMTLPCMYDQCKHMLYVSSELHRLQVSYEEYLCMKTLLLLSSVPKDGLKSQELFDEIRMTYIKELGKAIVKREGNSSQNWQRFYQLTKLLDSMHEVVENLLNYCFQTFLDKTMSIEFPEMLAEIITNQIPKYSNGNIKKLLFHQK
Chain of Oxysterols receptor LXR-alpha (Homo sapiens) (Q13133 whole entry, looked up, the tested form may be a part): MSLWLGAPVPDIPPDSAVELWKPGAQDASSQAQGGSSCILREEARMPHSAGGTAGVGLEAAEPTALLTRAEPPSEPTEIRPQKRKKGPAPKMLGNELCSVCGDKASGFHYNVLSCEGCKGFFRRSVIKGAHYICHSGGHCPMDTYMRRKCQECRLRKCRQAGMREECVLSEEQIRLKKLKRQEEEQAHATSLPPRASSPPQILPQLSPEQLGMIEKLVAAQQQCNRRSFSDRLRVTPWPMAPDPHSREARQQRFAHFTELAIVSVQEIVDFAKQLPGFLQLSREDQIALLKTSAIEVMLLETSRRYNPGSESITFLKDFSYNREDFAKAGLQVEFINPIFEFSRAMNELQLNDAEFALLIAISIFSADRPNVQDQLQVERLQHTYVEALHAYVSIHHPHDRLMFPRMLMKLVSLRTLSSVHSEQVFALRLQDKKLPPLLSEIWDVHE
Chain of Nuclear receptor subfamily 4 group A member 2 (Homo sapiens) (P43354 whole entry, looked up, the tested form may be a part): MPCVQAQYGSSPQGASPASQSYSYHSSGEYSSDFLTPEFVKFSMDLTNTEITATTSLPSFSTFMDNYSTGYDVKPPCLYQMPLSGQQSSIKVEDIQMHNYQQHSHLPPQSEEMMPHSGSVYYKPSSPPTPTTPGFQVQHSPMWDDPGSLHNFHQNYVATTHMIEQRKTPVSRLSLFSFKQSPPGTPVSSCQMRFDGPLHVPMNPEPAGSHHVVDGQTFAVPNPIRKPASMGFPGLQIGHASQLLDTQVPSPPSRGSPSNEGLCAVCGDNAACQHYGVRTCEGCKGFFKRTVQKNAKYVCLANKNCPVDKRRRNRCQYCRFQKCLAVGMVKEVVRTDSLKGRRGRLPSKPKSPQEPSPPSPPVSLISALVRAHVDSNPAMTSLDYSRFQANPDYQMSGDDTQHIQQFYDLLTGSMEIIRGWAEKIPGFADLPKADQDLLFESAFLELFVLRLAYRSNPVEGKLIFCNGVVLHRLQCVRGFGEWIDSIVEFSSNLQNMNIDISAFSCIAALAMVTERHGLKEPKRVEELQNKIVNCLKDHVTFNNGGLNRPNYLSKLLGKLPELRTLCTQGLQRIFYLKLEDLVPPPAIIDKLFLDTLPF
Chain of Estrogen-related receptor gamma (Homo sapiens) (P62508 whole entry, looked up, the tested form may be a part): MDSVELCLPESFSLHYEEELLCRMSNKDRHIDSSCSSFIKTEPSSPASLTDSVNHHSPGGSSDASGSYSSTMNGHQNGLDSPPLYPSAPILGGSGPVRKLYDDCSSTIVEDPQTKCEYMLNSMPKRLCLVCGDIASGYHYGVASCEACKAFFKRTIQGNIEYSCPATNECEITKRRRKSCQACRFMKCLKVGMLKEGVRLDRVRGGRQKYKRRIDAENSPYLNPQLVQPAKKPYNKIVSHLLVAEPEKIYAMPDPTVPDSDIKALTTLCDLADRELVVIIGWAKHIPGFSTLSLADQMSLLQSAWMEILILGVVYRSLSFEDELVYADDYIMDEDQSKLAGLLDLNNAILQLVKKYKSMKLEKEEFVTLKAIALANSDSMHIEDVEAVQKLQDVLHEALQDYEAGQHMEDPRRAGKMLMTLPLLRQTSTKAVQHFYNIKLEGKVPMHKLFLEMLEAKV

CCCCOCC(C)O (centres undefined)
inactive: [1] | [2] | [3] | [4] | [5] | [6] | [7] | [8] | [9] | [10] | [11]

C=C(C)C(=O)OCC(O)COc1ccc(C(C)(C)c2ccc(OCC(O)COC(=O)C(=C)C)cc2)cc1 (centres undefined)
inactive: [1] | [2] | [3] | [12] | [13] | [14] | [8] | [15]
active: [4] 9.75 µM | [6] 26.3 µM | [10] 27.4 µM | [11] 158 µM

Clc1cccnc1
not listed: [5] | [9] | [10] | [14] | [18] | [19] | [20]
inactive: all other assays above

O=C1CCCCCCCCCCCN1
inactive: [1] | [2] | [3] | [4] | [5] | [6] | [13] | [7] | [11]

CCCCOCCOC(=O)COc1ccc(Cl)cc1Cl
not listed: [5] | [7] | [14] | [16] | [17] | [19] | [20]
inactive: all other assays above

O=C1c2ccccc2C(=O)c2cc(S(=O)(=O)O)ccc21
inactive: [1] | [2] | [3] | [4] | [6] | [12] | [18] | [7] | [17] | [15] | [11]

CC(Cl)COP(=O)(OCC(C)Cl)OCC(C)Cl (centres undefined)
not listed: [4] | [7] | [9] | [16]
inactive: all other assays above

CC12CCC(CC1)C(C)(C)O2
inactive: [1] | [2] | [3] | [4] | [6] | [13] | [16] | [8] | [10]
